M1 ag – agonists of human M1 muscarinic receptor. P11229. actives 0.33% (n = 360,000). activation, % at 3 µM. CHO-K1 hM1, Fluo-8 calcium fluorescence, agonist mode; 0% DMSO, 100% acetylcholine EC100;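 active = activation above the run's mean compound activation plus 3 SD, cut at about 16% in these data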;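 note: peak over basal fluorescence ratio within a 140 s kinetic read after compound addition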
Target sequence (P11229 whole entry, looked up): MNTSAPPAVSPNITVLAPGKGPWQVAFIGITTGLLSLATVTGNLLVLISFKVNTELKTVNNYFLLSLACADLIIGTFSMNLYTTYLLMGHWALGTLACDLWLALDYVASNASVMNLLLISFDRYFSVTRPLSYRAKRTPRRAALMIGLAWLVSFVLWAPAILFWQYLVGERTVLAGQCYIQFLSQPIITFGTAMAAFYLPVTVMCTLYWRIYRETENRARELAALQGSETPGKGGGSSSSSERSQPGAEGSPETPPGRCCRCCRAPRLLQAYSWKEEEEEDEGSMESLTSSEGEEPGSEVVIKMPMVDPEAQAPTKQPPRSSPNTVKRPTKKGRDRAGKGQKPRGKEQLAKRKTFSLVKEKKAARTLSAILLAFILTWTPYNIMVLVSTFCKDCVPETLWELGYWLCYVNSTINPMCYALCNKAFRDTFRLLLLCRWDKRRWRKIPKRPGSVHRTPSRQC
CHO-K1 Ca PAM – M1 PAM counterscreen hit in parental CHO-K1 cells; ATP EC20, Fluo-8 calcium fluorescence; 0% at ATP EC20, 100% at ATP max; actives 0.02% (n = 360,000); activation, % at 3 µM;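 active = activation above the run cutoff, the mean activation of all test compounds plus 3 SD, cut at about 40% in these data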;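 note: peak over basal fluorescence ratio in a 140 s read after ATP addition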
M1 PAM – human CHRM1 positive allosteric modulation; P11229; CHO-K1 hM1, Fluo-8 calcium fluorescence, ACh EC20; 0% = ACh EC20, 100% = maximal ACh; activation, % at 3 µM; actives 0.088% (n = 360,000); in the data active = activation above about 19%, passing the limit was not always enough
M1 ag parental – M1 agonist counterscreen hit in parental CHO-K1 cells; activation, % at 3 µM; Fluo-8 calcium fluorescence; scaled to maximal ATP response, vehicle zero; AID 602248; actives 0.48% (n = 360,000); in the data active = activation above about 15%;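 note: untransfected CHO-K1 host cells lacking M1 receptor as counterscreen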
CHO-K1 Ca antag – M1 antagonist counterscreen hit in parental CHO-K1 cells; ATP-induced calcium, Fluo-8 fluorescence; inhibition, % at 3 µM; actives 0.6% (n = 360,000); AID 602250;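 active = inhibition above a per-plate cutoff, the plate's mean sample inhibition plus 3 SD, cut at about 24% in these data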;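 note: 0% = DMSO plus EC80 ATP and 100% = DMSO alone without ATP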
M1 antag – blocks human M1 muscarinic receptor; P11229; CHO-K1 hM1, Fluo-8 calcium fluorescence, ACh EC80 antagonist; inhibition, % at 3 µM; actives 1.3% (n = 360,000);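 active = percent inhibition above its own plate's cutoff, namely the mean of that plate's compound wells plus 3 SD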;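 note: peak over basal fluorescence ratio during 140 s after agonist addition; 0% = ACh EC80 plus DMSO and 100% = DMSO alone without agonist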
* hit, by the source's call. Shown are actives, neighbours in structure and some others; about 2.3% of the full set was active somewhere.

SMILES	M1 ag	CHO-K1 Ca PAM	M1 PAM	M1 ag parental	CHO-K1 Ca antag	M1 antag
COC(=O)C1=C(C)Nc2nc3ccccc3n2C1c1cc(OC)c(OC)c(OC)c1 (stereo not given)	-5	20	1	17*	0	-8
COc1ccc(CCN2C(=O)CS/C2=N\NC(=O)c2cccs2)cc1OC	-3	10	10	18*	0	-13
CC[N+](C)(CC)CCOC(=O)C(O)(c1ccccc1)C1CCCCC1 (stereo not given)	-7	9	-26	0	0	98*
CCN(CC)CCNC(=O)C12CC3CC(C)(CC(C)(C3)C1)C2	-12	2	-25	1	-31	40*
O=C(Nc1ccc(N2CCOCC2)cc1)c1cccc(S(=O)(=O)N2CCCCCC2)c1	-2	14	3	3	-5	-3
Cc1ccccc1NS(=O)(=O)c1ccc2c(c1)n(C)c(=O)n2C	-4	4	7	15*	9	1
Cc1ccc(S(=O)(=O)NC(=O)C2(C)CCN2C(=O)C2CCCCC2)nc1 (stereo not given)	8	-6	23	-1	28*	-7
O=S(=O)(Nc1cccnc1)c1ccc(C2CCCCC2)cc1	6	9	-19	10	22	27*
CCN1CCN(c2ncc(C(=O)N3CCN(c4ccccc4OC)CC3)c3ccccc23)CC1	-7	12	-23	0	-3	21*
COc1ccc(C(C(=O)NCc2ccccc2)N(Cc2ccco2)C(=O)c2snc(C(N)=O)c2N)cc1OC (stereo not given)	0	3	-9	8	14	16
COc1ccc(S(=O)(=O)N2CCOCC2)cc1NC(=O)c1ccc(Cl)cc1	-2	-20	-10	0	12	29*
Cc1cc(S(=O)(=O)N2CCN(c3ccc(F)cc3)CC2)ccc1-n1cnnn1	-6	9	4	6	-16	-5
O=C(NC1CCN(c2ncccn2)CC1)c1c(F)cccc1F	-1	6	16	2	-11	-14
CCOC(=O)N1CCN(Cc2c(O)ccc3ccccc23)CC1	4	-7	2	16*	-3	-5
COc1cc(/C=C/CN2CCN(Cc3ccc(C)o3)C(CCO)C2)ccc1O (stereo not given)	-6	7	4	0	0	0
c1ccc(COc2ccc(OCCN3CCCC3)cc2)cc1	-10	20	-11	2	-11	3
c1ccc(Cc2noc(CN3CCN(C4CCc5ccccc5C4)CC3)n2)cc1 (stereo not given)	-8	3	-27	2	-14	88*
CCN(CC#CCC1(O)c2ccccc2-c2ccccc21)CCO	-7	21	-1	2	-12	-1
O=C1CN(C(=O)COC(=O)[C@@H]2CCCN2S(=O)(=O)c2ccc(Cl)cc2)c2ccccc2N1	5	11	15	1	-15	-25
CCC1Oc2ccc(C)cc2N(CC(=O)NCCN2CCCCCC2)C1=O (stereo not given)	-11	18	-6	1	-13	-16
Brc1ccc2c(c1)OCCOCCOc1cc(Br)ccc1OCCOCCOCCO2	-3	12	-21	11	-10	39*
Cc1ccc(-c2c3c(=O)n(C)c(=O)n(C)c3cn2Cc2ccccc2)cc1	-6	19	10	4	-5	-8
COc1ccccc1C(=O)Nc1ccc(N2CCCCC2)cc1	-5	19	4	1	-22	-8
COc1cccc(N2CCN(CC(=O)Nc3ccccc3C(=O)NCc3ccccc3)CC2)c1	-1	6	-11	7	4	34*
N#CC(C#N)=C1C=C2C=C(N3CCOCC3)CCC2CC1 (stereo not given)	124*	-14	-25	65*	23	58*
SMILES	M1 ag	CHO-K1 Ca PAM	M1 PAM	M1 ag parental	CHO-K1 Ca antag	M1 antag
O=C(NC1CCCCC1)C(=S)NCCc1ccccc1	-6	9	3	21*	-5	-9
CCN1/C(=C/C=C/c2oc3ccc(-c4ccccc4)cc3[n+]2CC)Oc2ccc(-c3ccccc3)cc21	599*	-23	-21	857*	102*	103*
Cc1ccc(Cc2c(C)nc3nc(SCC(=O)NCCCN4CCOCC4)nn3c2C)cc1	-5	10	-3	1	-17	-5
O=C(NNC(=O)c1cc(-c2ccccc2)n(-c2ccccc2)n1)c1cccc([N+](=O)[O-])c1	-14	15	1	0	-11	-3
Cc1ccsc1/C=N/NC(=O)c1nnn(-c2nonc2N)c1CSc1ccccc1	-2	22	6	2	-13	-14
O=C(NN1C(=O)C2C3c4ccccc4C(c4ccccc43)[C@@H]2C1=O)c1ccccc1 (stereo not given in full)	-9	16	7	0	-10	-5
CC(=O)c1ccc2c(c1)N(C)c1ccccc1S2	-2	4	10	0	19	-14
COc1ccc(C(=O)NC(=S)Nc2ccc(CN3CCCCC3)cc2)cc1Cl	-7	17	-22	3	-10	29*
N#CC1=C2SCCN2C(=O)C(C#N)C12CCCCC2 (stereo not given)	-4	-8	-3	0	25*	10
O=C(NC(c1ccc(-c2ccccc2)cc1)c1cnccn1)C1CCN(Cc2ccc(Oc3ccccc3)cc2)CC1 (stereo not given)	-4	9	-8	3	7	15
CC1=CC(C)C2(CO)COC(c3cccnc3)C1C2C (stereo not given)	-1	-11	11	1	28*	1
COCCn1c(SCC(=O)N2CCCC2)nc2c(c1=O)SCC2	-3	20	5	1	-6	-8
CC(NC(=O)c1cc(COc2ccc3ncccc3c2)on1)c1ccc(F)cc1 (stereo not given)	3	-24	-12	13	22	34*
O=C(O)c1cc([N+](=O)[O-])ccc1NCc1ccccc1	-2	-6	-2	0	13	3
CCCCN(C(=O)COC(=O)C1(c2ccccc2)CC1)c1c(N)n(CCC)c(=O)[nH]c1=O	-2	18	5	0	2	-10
O=C(CSc1ccc2nnc(-c3ccccc3)n2n1)NCc1ccc2c(c1)OCO2	1	15	5	0	-12	-14
CC(OC(=O)/C(C#N)=C/c1ccc(N(C)C)cc1)C(=O)N(C)c1ccccc1 (stereo not given)	13	-17	-17	16*	13	24
O=C(Cc1n[nH]c(=O)c2ccccc12)OCC(=O)c1ccc(F)c(F)c1	-3	12	8	0	-2	-3
O=C1c2ccccc2C(=O)N1CCCc1nc2ccccc2c(=O)n1CCCn1ccnc1	-6	-1	8	0	30*	3
